# Reference: PubChem BioAssay (Tox21)
# “And” between values parts separate entries of the source, which are not always exact repeats. Equal entries are not always repeated. Inconclusive results are not listed. Entries that show only a call come without a potency. Where a structure was tested more than once in an assay, its records may differ in their call. The source made the active and inactive calls. Calls follow the shape of the dose curve; as a rule, active = well fitted activation curve with a large enough effect in the repeat runs; inconclusive = weak or mixed curves; inactive = no such curve, though single readings can be large or run the other way.
# Target: Nuclear receptor subfamily 1 group I member 2 (Homo sapiens) (UniProt O75469)
# Assay: Human pregnane X receptor (PXR) small molecule agonists, qHTS assay (AID 1346982); also: nearly all actives have a fitted effect of over 35% in size
# Conditions: PXR-Luc HepG2, CYP3A4 luciferase reporter, 24 h; series mostly up to 92.4 µM
# Description: National Center for Advancing Translational Sciences [NCATS]
# NIH Chemical Genomics Center [NCGC]
# U.S. Environmental Protection Agency [EPA]
# National Institutes of Environmental Health Sciences [NIEHS]
# National Toxicology Program [NTP]
# The human pregnane X receptor (hPXR) regulates the expression of several drug metabolizing enzymes and induction of these proteins is a major mechanism for developing drug resistance in cancer. One such key enzyme catalyzing the drug metabolism is cytochrome P450 3A4 (CYP3A4). Changes in CYP3A4 expression affect drug metabolism, thereby reducing the therapeutic efficacy and altering toxicological response to a drug and which finally causes adverse drug interaction. To screen Tox21 libraries for compounds that activate hPXR-mediated CYP3A4 gene expression, PXR-Luc HepG2 cells were used.
# PXR-Luc HepG2 cells were dispensed at 2,000 per well in 5uL of assay medium containing 5% charcoal-stripped FBS into white solid bottom 1536-well plates (Corning Life Sciences, Corning, NY) using a Multidrop Combi (Thermo Scientific, Waltham, MA) dispenser. The assay plates were incubated at 37 C and 5% CO2 for 5hr, and then 23nL of compounds dissolved in DMSO and positive control were transferred using a Pintool station (Wako, San Diego, CA). The assay plates were incubated at 37C and 5% CO2 for 24hr. For luciferase read, 4uL of ONE-Glo reagent (Promega Corporation, Madison, WI) was added to each well of the assay plates using Flying Reagent Dispenser (FRD, Aurora Discovery, San Diego, CA) and incubated the assay plates at room temperature for 30min. The luminescence signal was quantified using a ViewLux plate reader (Perkin Elmer, Shelton, CT).
# Potency is read from the fitted curve at half-maximal effect.
# Nuclear receptor subfamily 1 group I member 2 (Homo sapiens), sequence (O75469 whole entry, looked up): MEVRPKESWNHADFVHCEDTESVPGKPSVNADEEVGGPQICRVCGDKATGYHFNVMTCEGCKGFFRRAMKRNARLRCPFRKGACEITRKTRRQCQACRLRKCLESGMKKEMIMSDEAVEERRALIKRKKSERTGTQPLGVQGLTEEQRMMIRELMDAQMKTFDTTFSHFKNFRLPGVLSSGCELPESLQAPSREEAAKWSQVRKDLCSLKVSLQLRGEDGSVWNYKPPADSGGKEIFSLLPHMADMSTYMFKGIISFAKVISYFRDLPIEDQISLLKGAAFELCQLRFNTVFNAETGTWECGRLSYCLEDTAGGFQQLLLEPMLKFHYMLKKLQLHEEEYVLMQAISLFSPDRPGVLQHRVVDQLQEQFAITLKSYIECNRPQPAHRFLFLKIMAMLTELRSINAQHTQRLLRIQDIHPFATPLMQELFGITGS
row,SMILES,Potency
1,CCCCC(CC)COC(=O)CCCCCCCC(=O)OCC(CC)CCCC (stereo not given),24.3 µM (active) and inactive
2,O=C(c1cc(O)c(O)c(O)c1)c1ccc(O)c(O)c1O,inactive
3,CCc1ccc(O)cc1,inactive
4,CCOC(=O)/C=C\C(=O)OCC,inactive
5,CCCCCCCCCCC=CC1CC(=O)OC1=O (stereo not given),inactive
6,NCCc1ccc(O)c(O)c1,inactive
7,CCCCNC(N)=O,inactive
8,CC(=O)CCc1ccccc1,inactive
9,C=C(C)C(=O)OCCCCCC,inactive
10,COCC(C)O (stereo not given),inactive
11,Cc1cc(O)cc(C)c1Cl,inactive
12,Cc1ccc(C)c(C)c1,inactive
13,CC1=CC[C@H]2C[C@@H]1C2(C)C,inactive
14,c1ccc2[nH]cnc2c1,inactive
15,C=C1C2CCC(C2)C1(C)C (stereo not given),inactive
16,O=c1c(-c2ccc(O)cc2)coc2cc(O)ccc12,30.3 µM (active) and 13.7 µM (active)
17,S=c1nc[nH]c2nc[nH]c12,inactive
18,CCCCCCCCC,inactive
19,C=C(C)C(=O)OCCCCCCCCCCCC,inactive
20,CS(=O)(=O)c1ccc([C@@H](O)[C@@H](CO)NC(=O)C(Cl)Cl)cc1,inactive

row,SMILES,Potency
1,COC(=O)c1ccccc1O,34.4 µM (active) and inactive
2,CC(C)(C)C(=O)C1C(=O)c2ccccc2C1=O,60.5 µM (active) and inactive
3,CC1CC(OC(=O)c2ccccc2O)CC(C)(C)C1 (stereo not given),inactive
4,O=S(=O)(O)CCS,inactive
5,Cc1cc(=O)[nH]c(C(C)C)n1,inactive
6,Clc1cc(Cl)c(Cl)cc1Cl,inactive
7,Cn1c([N+](=O)[O-])cnc1COC(N)=O,inactive
8,OCCOCCOCCOCCO,inactive
9,OC1CCCC1,30.6 µM (active) and inactive
10,ClC1=C(Cl)C(Cl)(Cl)C(Cl)=C1Cl,inactive
11,C[C@@H](O)[C@H]1C(=O)N2C(C(=O)O)=C(S[C@@H]3CN[C@H](C(=O)N(C)C)C3)[C@H](C)[C@H]12,inactive
12,OCC1CCCO1 (stereo not given),inactive
13,O=[N+]([O-])c1cc(N(CCO)CCO)ccc1NCCO,inactive
14,O=C(O)c1ccc([N+](=O)[O-])cc1,inactive
15,Nc1cc(-c2ccncc2)c[nH]c1=O,inactive
16,Nc1nc2ncc(CNc3ccc(C(=O)N[C@@H](CCC(=O)O)C(=O)O)cc3)nc2c(=O)[nH]1,inactive
17,CC1(C)CC(N=C=O)CC(C)(CN=C=O)C1 (stereo not given),inactive
18,c1ccc2ccccc2c1,inactive
19,O=S(=O)(O)c1cc(S(=O)(=O)O)c2c(N=Nc3ccccc3)c(O)ccc2c1,inactive
20,CC1(C)O[C@@H]2C[C@H]3[C@@H]4C[C@H](F)C5=CC(=O)CC[C@]5(C)[C@H]4[C@@H](O)C[C@]3(C)[C@]2(C(=O)CO)O1,11.9 µM (active)
